The sample as a whole holds a higher share of hits than the screen did.
KDM5B inh – KDM5B demethylase inhibition. Q9UGL1. KDM5B demethylase, FDH-coupled NADH fluorescence (FDH is formaldehyde dehydrogenase). Potency, µM (highest dose often 57.7 µM), most hits filed as inhibitors. 220,000 compounds, 2.6% hits; active = well fitted inhibition curve with a large enough effect; also: 0% is about no effect; nearly all actives have a fitted effect of over 70% in size
Target sequence (Q9UGL1 whole entry, looked up): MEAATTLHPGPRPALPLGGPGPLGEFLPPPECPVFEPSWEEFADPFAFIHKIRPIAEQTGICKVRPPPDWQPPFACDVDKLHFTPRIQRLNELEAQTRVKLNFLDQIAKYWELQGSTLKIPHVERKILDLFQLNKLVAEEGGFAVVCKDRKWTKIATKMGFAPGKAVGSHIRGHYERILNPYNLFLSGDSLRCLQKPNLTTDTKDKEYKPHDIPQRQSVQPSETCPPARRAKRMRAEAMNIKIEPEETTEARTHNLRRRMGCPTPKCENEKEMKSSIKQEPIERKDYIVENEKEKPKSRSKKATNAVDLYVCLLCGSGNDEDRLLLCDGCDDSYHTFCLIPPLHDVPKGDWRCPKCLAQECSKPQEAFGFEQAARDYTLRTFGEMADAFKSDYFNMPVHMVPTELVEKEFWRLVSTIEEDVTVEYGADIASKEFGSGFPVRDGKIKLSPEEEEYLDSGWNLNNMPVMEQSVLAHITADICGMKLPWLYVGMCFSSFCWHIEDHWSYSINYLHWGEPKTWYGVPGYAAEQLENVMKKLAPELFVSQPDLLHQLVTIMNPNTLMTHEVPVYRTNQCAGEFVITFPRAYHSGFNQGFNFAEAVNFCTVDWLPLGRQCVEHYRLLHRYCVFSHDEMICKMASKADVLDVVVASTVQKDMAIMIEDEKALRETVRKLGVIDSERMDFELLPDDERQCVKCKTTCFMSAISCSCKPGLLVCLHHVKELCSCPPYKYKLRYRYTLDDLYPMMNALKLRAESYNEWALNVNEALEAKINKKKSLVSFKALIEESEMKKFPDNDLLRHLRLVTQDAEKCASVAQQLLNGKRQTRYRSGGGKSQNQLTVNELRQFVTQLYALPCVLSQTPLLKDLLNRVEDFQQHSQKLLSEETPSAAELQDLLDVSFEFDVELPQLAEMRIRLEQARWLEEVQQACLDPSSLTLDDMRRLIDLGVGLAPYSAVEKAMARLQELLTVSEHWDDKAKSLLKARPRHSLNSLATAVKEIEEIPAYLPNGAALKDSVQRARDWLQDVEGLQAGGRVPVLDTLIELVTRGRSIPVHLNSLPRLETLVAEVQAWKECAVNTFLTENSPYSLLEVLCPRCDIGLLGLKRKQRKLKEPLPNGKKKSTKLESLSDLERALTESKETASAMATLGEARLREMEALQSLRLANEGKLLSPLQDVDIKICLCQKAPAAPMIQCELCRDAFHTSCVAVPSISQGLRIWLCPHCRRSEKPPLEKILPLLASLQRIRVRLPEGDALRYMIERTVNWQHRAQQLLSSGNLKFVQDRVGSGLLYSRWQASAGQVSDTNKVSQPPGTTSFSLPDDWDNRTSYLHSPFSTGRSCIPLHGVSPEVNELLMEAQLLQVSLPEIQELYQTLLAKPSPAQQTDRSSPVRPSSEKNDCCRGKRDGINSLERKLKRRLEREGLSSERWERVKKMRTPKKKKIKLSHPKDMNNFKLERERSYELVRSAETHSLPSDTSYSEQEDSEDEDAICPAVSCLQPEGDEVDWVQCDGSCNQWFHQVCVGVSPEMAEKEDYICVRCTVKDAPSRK
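Inhibition is measured as reduced NADH fluorescence generation from FDH coupling to formaldehyde release. Truncated KDM5BΔAP at 200 nM final acts on H3K4me3 peptide (12.5 µM in substrate mix) in pH 7.5 HEPES buffer with Tween-20, 30 min, room temperature.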
* marks the source's active call; other numbers are inactive results; i = inactive. Potency is read from the fitted curve at half-maximal effect.

SMILES	KDM5B inh
CCC(=O)N1CCc2c(sc3ncnc(NCc4ccccc4)c23)C1	32µM*
COc1ccc(C)nc1-c1cccc(OC)c1C(=O)N(C(C)C)C(C)C	i
CCOCC1(C)COc2ccc(C(=O)Nc3ccccn3)cc2N1 (centres undefined)	32µM*
Fc1cccc(NC(=S)NCc2cccs2)c1	i
O=C(c1ccc(Cl)s1)N1CCC2(COc3ncccc3S(=O)(=O)N2)C1 (centres undefined)	i
COC[C@@H]1CN(C(=O)c2ccn[nH]2)C[C@H]1c1ccncc1	i
CN1CCc2[nH]cnc2C12CCN(C(=O)CC1NC(=O)c3ccccc31)CC2 (centres undefined)	i
COc1cccc(CNC(=O)Cn2cccc2-c2nc(-c3ccc(OC)c(F)c3)no2)c1	i
Nc1ncccc1CN1CCc2c(n(Cc3ccccc3)n(-c3ccccc3)c2=O)C1	i
Cc1cc(C)c(CNC(=O)c2cc(-c3ccc(CN(C)C)cc3)cc3ncn(C)c23)c(=O)[nH]1	i
Cc1noc(C)c1S(=O)(=O)N1CCCC(CCc2ccc(F)c(F)c2)C1 (centres undefined)	i
N#Cc1cccc(NC(=O)N[C@H]2CO[C@H]3[C@@H]2OC[C@@H]3Nc2nccc(-c3cccs3)n2)c1	i
CC1(C)C(c2ccc(Cl)cc2)=[N+]([O-])C(C)(C)N1O	i
Cc1ccn2c(NC3CCCC3)c(-c3ccncc3)nc2c1	i
O=S(=O)(c1ccc2ccccc2c1)N1CCN(c2nc3ccccc3o2)CC1	i
CC(Oc1cccc(F)c1)C(=O)NCCc1cccs1 (centres undefined)	i
N#Cc1cccc(CN2C[C@@H](CO)[C@H](c3ccccn3)C2)c1	13µM*
Cc1nn2c(c1-c1ccccc1OCc1ccccc1)N(C(=O)COc1ccccc1C(N)=O)CCC2	i
CCCC(=O)NC(C)C(=O)N1CCN(c2ccccn2)CC1 (centres undefined)	25µM*
CCCCOC(=O)/C(C#N)=C/c1ccc(-c2ccccc2)o1	i
COc1ccc(C(=O)N[C@@H]2CCC[C@@H]2C(=O)NCCCN2CCOCC2)cc1	i
Cn1ccc2c(C(=O)N[C@H](c3cccs3)C3CC(O)C3)cccc21 (some centres undefined)	i
Cc1cccc(CCCCCCCCCCCC(=O)O)c1	i
COCC(=O)N[C@H]1C[C@@H](CO)N(Cc2cccc(F)c2F)C1	i
FC(F)(F)c1ccc(-c2n[nH]c(=S)o2)nc1	i
SMILES	KDM5B inh
NC(=O)Cc1c[nH]c2ncc(-c3ccccc3F)cc12	35µM*
C=CCOc1ccc(/C=C/C(=O)c2ccc(C#N)cc2)cc1	i
CCOCCOC(C)C(=O)NCC(CC)c1ccccc1 (centres undefined)	i
CC(C)c1ccccc1NC(=O)Cn1ccn2nc3c(c2c1=O)CCCCC3	i
COc1ccc(NC(=O)C2CN(S(=O)(=O)C3CC3)CC23CCCCC3)cc1 (centres undefined)	i
COc1ccc(CN2Cc3[nH]nc(-c4cccc(OC)c4OC)c3CC2=O)cc1	i
COc1ccc(C(=O)N2CC3(Cc4ccccc4N(C(C)=O)C3)C2)cc1	i
O=C(c1ccc(-c2ccccc2)cc1)C(O)c1ccc(-c2ccccc2)cc1 (centres undefined)	i
COC[C@@H]1CN(c2cnccn2)C[C@H]1C(=O)Nc1cccnc1	28µM*
CCOc1ccc(S(=O)(=O)Nc2nc3ccccc3nc2Nc2ccc(C(=O)O)cc2)cc1	i
O=C(NCc1ccccn1)c1ccc2ccccc2c1	i
O=C(Cc1ccccn1)N1CCCN(c2nc3ncccc3o2)CC1	i
O=C(NC1C[C@H]2CC[C@@H](C1)N2C(=O)Cc1ccsc1)c1ccc(F)cc1 (some centres undefined)	i
COc1ccc(C(=O)N2CCC3(CC2)CC(=O)Nc2ccccc2O3)cc1	i
O=C(/C=C/c1cccs1)Oc1ccc2oc3ccccc3c2c1	i
COC(=O)c1ccc(C)c(NC(=O)COC(=O)c2ccc(OC)cc2)c1	i
Cc1noc(C)c1-c1cc(-c2ccccc2C(F)(F)F)cn2cncc12	40µM*
CCC(=O)Nc1sc2c(c1C#N)CC(C)CC2 (centres undefined)	i
Cc1ccc2c(c1)B(O)c1cc(C)ccc1O2	i
O=C(COC(=O)C1C2CCC(C2)C1C(=O)OCC(=O)c1ccc(OC(=O)c2ccco2)cc1)c1ccc(OC(=O)c2ccco2)cc1 (centres undefined)	i
Cc1cnc(C(=O)N[C@@H]2CCC[C@@H]2C(=O)NCc2ccc3c(c2)OCO3)cn1	i
O=C1NCCCCCN(C(=O)Cc2ccccc2)[C@H]2CCC[C@@H]12	i
O=C(c1cccc(S(=O)(=O)NC2CC2)c1)N1CCN(c2ccccc2F)CC1	i
O=C(CSc1nccc(C(F)(F)F)n1)NC1CCCCCCC1	i
CCc1nc2ccc(C(=O)Nc3ccccn3)cc2nc1CC	i
SMILES	KDM5B inh
Cc1cc(C)c2oc(C(=O)N(Cc3ccc(Cl)cc3)C3CCS(=O)(=O)C3)cc(=O)c2c1 (centres undefined)	i
CN1CCOC[C@H]2CCN(C(=O)c3ccco3)C[C@H]21	i
CSc1ccccc1NC(=O)CC1CC2CCC1C2 (centres undefined)	i
O=C(c1ccc(Cl)cc1)N1CCC2(CC1)N=C(c1ccccc1)NO2	i
O=C(NCc1coc(-c2cccs2)n1)C1(c2ccc(Cl)cc2)CC1	i
CCN(CC)C(=O)C(=O)c1c(-c2ccccc2)n(C)c2ccccc12	i
O=C(NC1CC1)C1CCc2nnc(C3CC3)n21 (centres undefined)	i
Fc1cccc(Cl)c1CSc1nc(CN2CCOCC2)nc2ccccc12	i
COCCN1CCCC(c2[nH]ccc2C(=O)NCCc2nc3ccccc3[nH]2)C1 (centres undefined)	i
CCCc1cc(=O)[nH]c(SCc2nnc(-c3cc(OC)c(OC)c(OC)c3)o2)n1	i
CCOc1ccc(NC(=O)Nc2ccc3nc(N4CCOCC4)cc(C)c3c2)cc1	i
Cc1ccc(S(=O)(=O)N2CCN(C(=O)c3c(-c4c(F)cccc4Cl)noc3C)CC2)cc1C	i
Cn1ccc2cc(S(=O)(=O)N3CCN(C(=O)Nc4ccccc4F)CC3)ccc21	i
CCN(CC)C(=O)Cn1ccn2nc(-c3ccccc3)c(CO)c2c1=O	i
CC(NC(=O)c1ccc(F)cc1Br)c1ccc(F)cc1 (centres undefined)	i
CC(C)CNC(=O)Cc1ccc2c(c1)CCCC2	i
COc1cc(-c2ccc(C(F)(F)F)cn2)cc2c1OCCNC2	25µM*
CC(C)NC(=O)C[C@@H]1c2nc(NC(=O)c3ccc(C(C)(C)C)cc3)sc2C[C@@H]2[C@](C)(CO)[C@H](O)CC[C@]21C	32µM*
COc1ccc(S(=O)(=O)N2C[C@@H]3C[C@H](C2)c2ccc(NS(=O)(=O)c4cccc(F)c4)c(=O)n2C3)cc1	i
Cn1cnc2cc(Nc3ccc(Cl)cc3F)cc(C(=O)NCc3cccnc3)c21	35µM*
CCOC(=O)CN1CCN(C(=O)CCc2cc3ccc(C)cc3[nH]c2=O)CC1	25µM*
O=C(c1ccc(F)c(F)c1)N1CCCC(n2cc(-c3nc(C4CC4)no3)nn2)C1 (centres undefined)	i
CC1(COc2cccnc2)COc2ccc(C(=O)NCc3cnccn3)cc2N1 (centres undefined)	i

Screening data (PubChem BioAssay)
